Measurements from paper PMC5540273 (PLoS ONE, 2017).

Experiments:
Conditions in all cases: concentration: 1 μM, replicates: in singlicate; n = 1
[1] = test system: ABL2
[2] = test system: ACVR1B
[3] = test system: ACVR1
[4] = test system: ACVR2A
[5] = test system: ACVR2B
[6] = test system: ACVRL1
[7] = test system: T1, ADCK3
T1 construct: gene CABC1

[8] = test system: ADCK4
[9] = test system: AKT1
[10] = test system: AKT2
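Further: KINOMEscan kinase panel screen.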

Structure (SMILES) | %Inh [1] | %Inh [2] | %Inh [3] | %Inh [4] | %Inh [5] | %Inh [6] | %Inh [7] | %Inh [8] | %Inh [9] | %Inh [10]
O=C(Nc1n[nH]c2nc(-c3ccco3)c(Br)cc12)c1ccc(CN2CCCC2)cc1.O=C(O)[C@H](O)[C@@H](O)C(=O)O [SB-742352] | 0% | 0% | 24% | 0% | 0% | 0% | 0% | 0% | 0% | 0%
CN1CCC(n2cnc(-c3ccc(F)cc3)c2-c2ccnc(NC3CCNCC3)n2)CC1 [SB-229482] | 0% | 0% | 0% | 0% | 0% | 7% | 9% | 5% | 0% | 0%
CNc1nccc(-c2c(-c3ccc(F)cc3)ncn2C2CCN(C)CC2)n1 [SB-222903] | 0% | 0% | 0% | 0% | 0% | 0% | 0% | 22% | 0% | 2%
CSc1ccc(NC2=C(c3ccccc3Cl)C(=O)NC2=O)cc1 [SB-342411] | 3% | 0% | 0% | 0% | 0% | 0% | 16% | 0% | 0% | 11%
Cc1cccc(-c2nc(Nc3ccc4[nH]nnc4c3)c3ccccc3n2)n1 [GW867587] | 0% | 0% | 0% | 0% | 0% | 0% | 0% | 8% | 5% | 0%
O=C(CCO)NCCn1ccc2ncnc(Nc3ccc(Oc4cccc(C(F)(F)F)c4)c(Cl)c3)c21 | 0% | 0% | 0% | 0% | 0% | 0% | 3% | 0% | 0% | 0%
Clc1ccc(-c2cc(-c3c[nH]nc3-c3ccccn3)ccn2)cc1 [GW681251] | 15% | 44% | 12% | 33% | 52% | 0% | 13% | 4% | 27% | 0%
Cl.c1ccc(Cn2ccc3cc(Nc4ncnc5ccccc45)ccc32)cc1 [GW275568] | 0% | 0% | 10% | 2% | 16% | 0% | 24% | 4% | 3% | 12%
Cc1cc(N2CCC(NS(=O)(=O)c3ccc(F)cc3)CC2)nc(Nc2cccc(C#N)c2)n1.O=C(O)C(F)(F)F [GSK1653537] | 2% | 0% | 0% | 0% | 0% | 0% | 0% | 0% | 0% | 20%
O=C(NCCCN1CCCC1=O)c1cnc(NCc2cc(Cl)ccc2Cl)nc1NC1CCNCC1 | 0% | 0% | 0% | 0% | 0% | 0% | 9% | 0% | 0% | 0%
Nc1nc(-c2cccnc2)c(-c2ccnc3ccccc23)s1 [GW684083] | 12% | 10% | 32% | 0% | 0% | 12% | 24% | 45% | 0% | 1%
COc1cc2c(Nc3cccc(NC(=O)c4ccccc4)c3)ncnc2cc1OCCCN1CCOCC1 [GSK223810] | 21% | 7% | 5% | 0% | 0% | 0% | 30% | 12% | 0% | 19%
N#Cc1ccc(Oc2ccc(Nc3ncnc4cc[nH]c34)cc2Cl)cc1 | 12% | 15% | 1% | 27% | 25% | 6% | 13% | 8% | 0% | 0%
COc1ccc(NC(=O)Nc2ccc(C)c(-c3ccc(C(=O)Nc4ccncc4)cc3)c2)cc1 [GSK1398475] | 12% | 0% | 43% | 0% | 0% | 0% | 19% | 34% | 0% | 0%
Cc1ccc(O)cc1Nc1cc(C(F)(F)F)nc2ccc(-c3ccncc3)cc12 [GW630823] | 14% | 0% | 11% | 0% | 0% | 0% | 10% | 0% | 5% | 1%
Cn1cc(-c2ccc3c(c2)CCN3C(=O)Cc2cccc(C(F)(F)F)c2)c2c(N)ncnc21 [GSK2606414] | 11% | 0% | 0% | 0% | 1% | 4% | 6% | 0% | 0% | 18%
c1ccc(-c2ccc3c(-c4ccnc(Nc5ccc6c(c5)OCCO6)n4)cnn3n2)cc1 [GW818941] | 12% | 0% | 24% | 32% | 11% | 13% | 0% | 9% | 0% | 10%
CNc1nccc(-c2c(-c3ccc(F)cc3)ncn2CCCN2CCOCC2)n1 [SB-222516] | 12% | 19% | 8% | 4% | 4% | 15% | 1% | 0% | 18% | 0%
CN1c2ccc(-c3ccc(C(=O)NCCO)cc3)cc2-c2[nH]ncc2S1(=O)=O | 7% | 0% | 22% | 0% | 2% | 0% | 0% | 3% | 11% | 0%
FC(F)(F)c1ccc(-c2cc(-c3c[nH]nc3-c3ccccn3)ccn2)cc1 [GW599550] | 16% | 46% | 16% | 0% | 34% | 0% | 9% | 37% | 0% | 0%
CS(=O)(=O)CCNCc1nc(-c2ccc3ncnc(Nc4ccc(OCc5cccc(F)c5)c(Cl)c4)c3c2)cs1.Cl [GW583340] | 0% | 0% | 0% | 0% | 0% | 0% | 1% | 20% | 0% | 0%
